Results taken from PubChem BioAssay (Tox21).
“And” between values parts separate entries of the source, which are not always exact repeats. Equal values may be shown once. Inconclusive results are not listed. A call without a number means that no potency is given here. A structure can be active in one record and inactive in another. The source made the active and inactive calls. Unless noted, calls come from the whole dose curve; as a rule, active = well fitted curve in the direction sought with a large enough effect in the repeat runs; inconclusive = weak or mixed curves; inactive = no such curve, though single readings can be large; an effect the other way counts as inactive or inconclusive.

Legend:
[1] = qHTS assay to identify small molecule agonists of the estrogen receptor alpha (ER-alpha) signaling pathway in the presence of an antagonist - cell viability counter screen (AID 1259386);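 note: cells exposed to compounds for 22 h at 37 °C before the viability read; nearly all actives have a fitted effect of over 30% in size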; note: potency is the fitted concentration of half-maximal effect; for activity change, negative = cytotoxicity: series mostly up to about 92 µM
In short: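 Steps: 5-day stripped-FBS culture; seed and incubate 24hr; add ICI-182,780 (10.0nM final); pin 15-point compound titration; incubate 22hr at 37C; add CellTiter-Fluor at 21hr; read fluorescence.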

[2] = target: Progesterone receptor (Homo sapiens) (UniProt P06401); experiment: qHTS assay to identify small molecule antagonists of the progesterone receptor (PR) signaling pathway (AID 1346795; active = well fitted inhibition curve with a large enough effect in the signal ratio in the repeat runs, not every such curve was filed as active; the % refers to the signal ratio; note: potency is the fitted concentration of half-maximal effect)
Progesterone receptor (Homo sapiens), sequence (P06401 whole entry, looked up): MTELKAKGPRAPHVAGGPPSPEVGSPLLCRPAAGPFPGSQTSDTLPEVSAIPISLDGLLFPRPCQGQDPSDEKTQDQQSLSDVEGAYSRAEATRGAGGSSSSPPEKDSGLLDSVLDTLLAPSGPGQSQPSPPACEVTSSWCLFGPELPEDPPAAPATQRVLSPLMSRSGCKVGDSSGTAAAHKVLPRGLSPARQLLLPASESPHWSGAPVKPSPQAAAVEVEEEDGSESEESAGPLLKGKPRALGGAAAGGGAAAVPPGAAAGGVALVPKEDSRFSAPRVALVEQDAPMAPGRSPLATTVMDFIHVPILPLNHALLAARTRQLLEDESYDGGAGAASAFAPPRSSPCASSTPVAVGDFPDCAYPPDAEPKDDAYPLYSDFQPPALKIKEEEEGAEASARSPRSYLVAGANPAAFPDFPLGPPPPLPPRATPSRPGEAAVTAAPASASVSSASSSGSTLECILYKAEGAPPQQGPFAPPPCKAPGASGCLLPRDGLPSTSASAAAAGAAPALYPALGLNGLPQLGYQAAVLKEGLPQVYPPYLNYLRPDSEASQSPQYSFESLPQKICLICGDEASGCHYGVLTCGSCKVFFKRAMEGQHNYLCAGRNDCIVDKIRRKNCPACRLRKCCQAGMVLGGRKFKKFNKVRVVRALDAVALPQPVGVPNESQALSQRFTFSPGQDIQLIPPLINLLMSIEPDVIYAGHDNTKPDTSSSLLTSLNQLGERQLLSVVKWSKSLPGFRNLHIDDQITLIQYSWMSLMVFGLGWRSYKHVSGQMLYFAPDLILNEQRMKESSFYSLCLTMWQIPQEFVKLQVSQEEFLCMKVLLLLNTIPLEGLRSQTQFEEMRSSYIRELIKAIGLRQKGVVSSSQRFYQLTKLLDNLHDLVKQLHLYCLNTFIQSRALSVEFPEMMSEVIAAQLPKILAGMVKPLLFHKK
In short: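 Read-out is fluorescence from the LiveBLAzer B/G FRET substrate, cleaved by a UAS-controlled beta-lactamase in PR-UAS-bla HEK293T cells after 16 hr exposure to compound plus 1 nM promegestone (final), followed by 2 hr at room temperature.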

[3] = qHTS assay to identify small molecule antagonists of the progesterone receptor (PR) signaling pathway - cell viability counter screen (AID 1346798); note: nearly all actives have a fitted effect of over 50% in size; note: potency is the fitted concentration of half-maximal effect;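 for activity change, negative = cytotoxicity: HEK293T PR-UAS-bla cells stimulated with the agonist R5020; series mostly up to about 92 µM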
In short: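 HEK293T PR-UAS-bla, 2% charcoal-stripped FBS; 4 hr pre-plate; cpd + R5020, 16 h 37C; LiveBLAzer read first; then CellTiter-Glo 30 min RT, luminescence.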

[4] = qHTS assay to identify small molecule agonists of the progesterone receptor (PR) signaling pathway - cell viability counter screen (AID 1346799; calls by dose curve; note: nearly all actives have a fitted effect of over 45% in size; note: potency is the fitted concentration of half-maximal effect)
In short: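 Luminescence from CellTiter-Glo, added after the beta-lactamase FRET read in the same wells, gave cytotoxicity in PR-UAS-bla HEK293T cells treated with compounds for 16 hr at 37C.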

[5] = qHTS assay to identify small molecule antagonists of the TGF-beta/Smad signaling pathway - cell viability counter screen (AID 1346824); note: nearly all actives have a fitted effect of over 50% in size
In short: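 SBE-bla HEK 293T cells, incubated overnight, then compound plus 0.25 ng/mL TGF-beta1 (stock added) for 5 hr at 37 C. Viability was read in the same wells by CellTiter-Glo luminescence after 30 min at room temperature.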

[6] = qHTS assay to identify small molecule agonists of the TGF-beta/Smad signaling pathway - cell viability counter screen (AID 1346829); note: nearly all actives have a fitted effect of over 45% in size; note: potency is the fitted concentration of half-maximal effect; for activity change, negative = cytotoxicity: top concentration of the series differs between compounds
In short: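 Same-well cytotoxicity: CellTiter-Glo added after the 2 hr room-temperature beta-lactamase substrate step, luminescence measured 30 min later; cells had 5 hr of compound at 37 C.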

[7] = qHTS assay to identify small molecule agonists of the TGF-beta/Smad signaling pathway (AID 1346859; active = well fitted activation curve with a large enough effect in the signal ratio in the repeat runs, not every such curve was filed as active; the % refers to the signal ratio; note: series mostly up to about 77 µM)
In short: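 SBE-bla HEK 293T, 4,000 cells/well, plated o/n; cpd in DMSO, 5 hr, 37 C/5% CO2; B/G FRET substrate 2 hr RT; ex 405, em 460/530 nm.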

[8] = target: Progesterone receptor (Homo sapiens) (UniProt P06401); experiment: qHTS assay to identify small molecule agonists of the progesterone receptor (PR) signaling pathway (AID 1346784; calls by dose curve; note: nearly all actives have a fitted effect of over 30% in size)
In short: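 Beta-lactamase reporter read-out: after 16 hr compound treatment at 37C and a further 2 hr at room temperature with LiveBLAzer B/G FRET substrate, fluorescence was measured in PR-UAS-bla HEK 293T cells grown in 2% charcoal-stripped serum.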

[9] = target: Thyrotropin-releasing hormone receptor (Homo sapiens) (UniProt P34981); experiment: qHTS assay to identify small molecule antagonists of the thyrotropin-releasing hormone receptor (TRHR) signaling pathway (AID 1346877; active = well fitted inhibition curve with a large enough effect in the repeat runs, not every such curve was filed as active; note: series mostly up to about 51 µM)
Thyrotropin-releasing hormone receptor (Homo sapiens), sequence (P34981 whole entry, looked up): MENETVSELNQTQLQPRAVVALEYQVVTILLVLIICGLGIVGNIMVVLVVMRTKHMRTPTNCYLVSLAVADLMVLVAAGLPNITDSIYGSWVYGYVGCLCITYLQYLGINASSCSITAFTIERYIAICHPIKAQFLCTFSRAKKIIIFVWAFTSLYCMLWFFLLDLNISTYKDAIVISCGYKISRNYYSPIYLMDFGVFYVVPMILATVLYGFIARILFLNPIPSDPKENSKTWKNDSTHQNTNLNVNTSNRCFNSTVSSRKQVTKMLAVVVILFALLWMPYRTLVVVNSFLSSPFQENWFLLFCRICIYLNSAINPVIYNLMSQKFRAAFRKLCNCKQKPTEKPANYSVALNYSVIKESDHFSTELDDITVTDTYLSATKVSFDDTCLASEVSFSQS
In short: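 Human TRHR in HEK293 cells; inhibition of the intracellular calcium rise triggered by 1 nM TRH was followed by fluorescence over 3 min. Compounds were run at 15 concentrations, three replicates each.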

| Structure (SMILES) | Potency [1] | Potency [2] | Potency [3] | Potency [4] | Potency [5] | Potency [6] | outcome [7] | activity change, negative = cytotoxicity [4] | Potency [8] | outcome [9] |
| --- | --- | --- | --- | --- | --- | --- | --- | --- | --- | --- |
| O=C1N=C(O)CN1/N=C/c1ccc(-c2ccc([N+](=O)[O-])cc2)o1 | 27.3 µM (active) and 26.6 µM (active) | inactive | inactive | inactive | inactive | inactive |  |  |  |  |
| CC(C)(C)C(=O)C1C(=O)c2ccccc2C1=O | 60.5 µM (active) and 61.1 µM (active) | inactive | inactive | inactive |  | inactive | inactive |  |  |  |
| CCC(=O)O | inactive |  | inactive |  | inactive | inactive | inactive | -3.72% [at 19 µM] (inactive) |  |  |
| CCCCCCCCCCCCN | inactive | inactive | inactive | inactive |  | inactive and 21.9 µM (active) | inactive |  | inactive | inactive |
| O=C(Oc1ccccc1)c1ccc(O)cc1 | inactive | 61.1 µM (active) | inactive | inactive |  | inactive | inactive |  | inactive | inactive |
| Clc1ccc(Cl)c(Cl)c1Cl | inactive | inactive | inactive | inactive | inactive | inactive | inactive |  |  | inactive |
| CC[Si](OC(C)=O)(OC(C)=O)OC(C)=O | inactive | inactive | inactive | inactive |  | inactive | inactive |  | inactive | inactive |
| CC(C)Cc1ccccc1 | inactive | inactive | inactive | inactive |  | inactive | inactive |  |  | inactive |
| Cc1cc(Cc2ccc(N)c(C)c2)ccc1N | inactive |  | inactive | inactive | inactive | inactive | inactive |  | inactive | inactive |
| C=C(C)C(=O)OCCCCCC | inactive | inactive | inactive | inactive |  | inactive | inactive |  | inactive | inactive |
| CCCCC(CC)COC(=O)/C=C\C(=O)OCC(CC)CCCC (stereo not drawn) | inactive | inactive | inactive | inactive | inactive | inactive | inactive |  |  | inactive |
| Cc1cc(O)cc(C)c1Cl | inactive | inactive | inactive | inactive | inactive | inactive | inactive |  |  | inactive |
| O=C1O[C@H](CO)[C@@H](O)[C@H](O)[C@H]1O | inactive | inactive | inactive | inactive |  | inactive | inactive |  | inactive | inactive |
| CCOC(=O)C1OC1c1ccccc1 (stereo not drawn) | inactive | inactive | inactive | inactive | inactive | inactive | inactive |  |  | inactive |
| O=C(c1cc(O)c(O)c(O)c1)c1ccc(O)c(O)c1O | 34.3 µM (active) and 30.6 µM (active) | inactive | inactive | inactive | inactive | inactive | inactive |  |  | inactive |
| CC1COc2ccccc2N1C(=O)C(Cl)Cl (stereo not drawn) | inactive | 30.6 µM (active) and 24.3 µM (active) |  |  |  | inactive | inactive |  |  | inactive |

| Structure (SMILES) | Potency [1] | Potency [2] | Potency [3] | Potency [4] | Potency [5] | Potency [6] | outcome [7] | activity change, negative = cytotoxicity [4] | Potency [8] | outcome [9] |
| --- | --- | --- | --- | --- | --- | --- | --- | --- | --- | --- |
| CC(C)NCC(O)COc1cccc2ccccc12 (stereo not drawn) | inactive | inactive | 30.9 µM (active) and 27.3 µM (active) |  |  | inactive | inactive |  |  | inactive |
| CCOC(=O)[C@H](CCc1ccccc1)N[C@@H](C)C(=O)N1Cc2ccccc2C[C@H]1C(=O)O | inactive |  | inactive | inactive |  | inactive | inactive |  |  |  |
| COC(=O)Nc1nc2ccc(Sc3ccccc3)cc2[nH]1 | inactive |  | inactive |  | inactive | inactive | inactive |  | inactive | inactive |
| NCCNCCNCCNCCN | inactive | inactive | inactive | inactive | inactive | inactive | inactive |  |  |  |
| O=[N+]([O-])c1cc(N(CCO)CCO)ccc1NCCO | 34.3 µM (active) and 27.3 µM (active) | inactive | inactive | inactive |  | inactive | inactive |  |  |  |
| CN(C)c1ccc(C(=N)c2ccc(N(C)C)cc2)cc1 | 30.3 µM (active) and 20.9 µM (active) |  | inactive |  | inactive | inactive | inactive |  |  | inactive |
| c1ccc2[nH]cnc2c1 | inactive | inactive |  | inactive | inactive | inactive | inactive |  |  | inactive |
| C=C(C)C(=O)OCCC[Si](OC)(OC)OC | inactive | inactive | inactive | inactive |  | inactive | inactive |  | inactive | inactive |
| NC(=O)/N=N/C(N)=O | inactive | inactive | inactive | inactive | inactive | inactive | inactive |  |  | inactive |
| CC(C)n1c(/C=C/[C@@H](O)C[C@@H](O)CC(=O)O)c(-c2ccc(F)cc2)c2ccccc21 | inactive |  |  | 0.77 µM (active) | inactive | inactive | inactive |  | inactive | inactive |
| CC(C)(N=C=O)c1cccc(C(C)(C)N=C=O)c1 | inactive | inactive | inactive | inactive |  | inactive | inactive |  | inactive | inactive |
| Oc1ccc(OCc2ccccc2)cc1 | inactive | 18.9 µM (active) | inactive | inactive |  | inactive | inactive |  | inactive | inactive |
| CCCCCCCCC | inactive | inactive | inactive | inactive |  | inactive | inactive |  |  | inactive |
| OCC1CCCO1 (stereo not drawn) | inactive | inactive | inactive | inactive | inactive | inactive | inactive |  |  | inactive |
| C=C1C2CCC(C2)C1(C)C (stereo not drawn) | inactive | inactive | inactive | inactive |  | inactive | inactive |  |  | inactive |
